In the library only some 0.35% were active in any assay of this set; here they are far more common.
Luc counter: counter-screen: inhibitors of Kinase-Glo firefly luciferase; Potency, µM (titrated, usually from 38.3 µM), without a hit: at the highest dose activity change, negative = inhibition, hits mostly inhibitors; Kinase-Glo luciferase, ATP luminescence, 8 min; AID 1379; 0.28% of 200,000 active; further: potency means the concentration at half of the fitted maximal effect; on the % scale 0 is the no-effect control and ±100 the full control effect; nearly all actives have a fitted effect of over 60% in size
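Light output from Kinase-Glo luciferase with luciferin and 10 uM ATP in 50 mM imidazole pH 7.2, KCl, MgCl2, Tween 20, BSA; compound pin-delivered, 8-min ambient incubation, then luminescence read.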
MBNL1-CUG inh: blocks human MBNL1 binding to CUG repeat RNA; AID 2675; TR-FRET MBNL1-His/biotin-(CUG)12 binding, 665/545 ratio; 0.036% of 280,000 active; Potency, µM (titrated, usually from 57.5 µM), inactives show top-dose activity change, negative = inhibition, most hits filed as inhibitors; Q9NR56; active means well fitted inhibition curve with a large enough effect in the signal ratio, with a control signal flat, not every such curve was filed as active; inconclusive means small, poorly fitted or top-dose-only effect, or effect the other way, or a change in a side signal; inactive means no such curve, though single readings can be large or run the other way; the % refers to the signal ratio; further: potency means the concentration at half of the fitted maximal effect; on the % scale 0 is the no-effect control and ±100 the full control effect
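Compound titration spanned 92 nM–58 uM against the MBNL1-His/biotin-(CUG)12 complex. After 60 min at room temperature with 5 nM streptavidin-XL665 and 0.055 ng/ul terbium anti-His, ratiometric 665/545 nm emission (Ex 340 nm) normalized to controls.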
TCR activator: activates T cell receptor signaling | primary human leukocytes, anti-CD3, IL-2 HTRF, 48 h | Potency, µM (highest dose often 9.22 µM), for the others: at the highest dose activation of IL-2 secretion, hits mostly activators | 330,000 tested, under 10 active; further: % of control where 0% means no effect
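Primary human leukocytes incubated 48 hr with anti-CD3 beads plus compound, without co-stimulation. Secreted IL-2 measured by HTRF (europium cryptate/d2 anti-IL-2 pair, 320 nm excitation, 665 nm emission).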
TRPV1 ag: activates the human vanilloid receptor TRPV1. Q8NER1. TRPV1-expressing cells, Fluo-8 calcium influx, agonist mode. activation, % at 8.33 µM. 0.19% of 320,000 active; in the data active means activation above about 80%; inconclusive means between about 30% and that limit; further: 0% is about no effect
Target sequence (Q8NER1 whole entry, looked up): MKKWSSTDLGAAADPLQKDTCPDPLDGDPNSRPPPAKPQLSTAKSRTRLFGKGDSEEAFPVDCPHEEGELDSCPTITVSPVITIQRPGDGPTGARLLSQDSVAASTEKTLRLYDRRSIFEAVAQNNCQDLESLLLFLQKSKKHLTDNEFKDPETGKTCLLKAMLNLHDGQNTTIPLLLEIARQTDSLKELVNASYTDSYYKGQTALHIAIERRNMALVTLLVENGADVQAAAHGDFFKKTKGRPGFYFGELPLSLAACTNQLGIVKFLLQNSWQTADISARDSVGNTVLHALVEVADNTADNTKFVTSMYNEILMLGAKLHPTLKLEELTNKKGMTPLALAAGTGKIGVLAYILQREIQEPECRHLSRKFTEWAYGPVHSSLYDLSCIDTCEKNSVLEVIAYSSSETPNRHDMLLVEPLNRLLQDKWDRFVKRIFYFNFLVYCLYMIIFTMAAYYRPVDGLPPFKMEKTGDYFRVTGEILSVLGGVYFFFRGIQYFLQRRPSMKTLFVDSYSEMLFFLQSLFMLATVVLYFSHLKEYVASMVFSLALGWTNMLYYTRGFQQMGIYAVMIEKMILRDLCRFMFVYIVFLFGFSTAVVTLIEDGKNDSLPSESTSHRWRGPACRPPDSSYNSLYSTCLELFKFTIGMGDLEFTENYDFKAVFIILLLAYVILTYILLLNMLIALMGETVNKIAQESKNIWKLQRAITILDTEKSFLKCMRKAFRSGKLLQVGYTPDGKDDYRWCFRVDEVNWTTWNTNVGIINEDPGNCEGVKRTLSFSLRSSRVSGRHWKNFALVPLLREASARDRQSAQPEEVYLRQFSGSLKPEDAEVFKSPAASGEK
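Cells expressing TRPV1 were dye-loaded with Fluo-8 and read kinetically: 10 s baseline, 3 min after compound (agonist portion), then 2 min after EC20 capsaicin (allosteric enhancer portion). Calcium-bound dye fluorescence at 480/520 nm.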
TRPV1 potentiator: human TRPV1 potentiation; Q8NER1; TRPV1-expressing cells, Fluo-8 calcium influx, capsaicin EC20 potentiation; potentiation, % at 8.33 µM; 0.02% of 320,000 active; in the data active means potentiation above about 80%; inconclusive means between about 30% and that limit; further: 0% is about no effect
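TRPV1-expressing cells were cultured overnight at 35.5C and loaded with Fluo-8 calcium dye for 40 to 90 min at room temperature. After a 10 s baseline, compound was added and calcium influx was read kinetically for 3 min (ex 480/em 520 nm).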
CBFb RUNX1 block: inhibitors of human CBF-beta and RUNX1 interaction. Q01196+Q13951. AlphaScreen CBFb-His/RUNX1-biotin binding, biochemical. Potency, µM (titrated, usually from 59.8 µM), for inactives: top-dose activity, negative = inhibition, actives largely listed as inhibitors. 230,000 tested, under 10 active. AID 1477; further: % of control where 0% means no effect
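CBF-beta (His) and RUNX1 (biotin), 30 nM each; 20 min preassociation; + compound, 15 min; + beads 50 ng each (Ni, streptavidin), 90 min; RT; AlphaScreen read.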
* = called active by the depositor; ? = inconclusive; . = no result shown; ! = not confirmed by another sample; [ ] = remark or other dose. Unless noted, the call rests on the fitted dose curve; in most records, active means well fitted curve in the direction sought with a large enough effect; inconclusive means small, poorly fitted or top-dose-only effect, or another doubt; inactive means no such curve, though single readings can be large; an effect the other way counts as inactive or inconclusive.

SMILES	Luc counter	MBNL1-CUG inh	TCR activator	TRPV1 ag	TRPV1 potentiator	CBFb RUNX1 block
NC(N)=N/N=C(\c1ccc(Cl)cc1)C1CC1	-8%[7.66 µM]	.	.	.	.	.
CC[C@H](C)[C@H](NC(=O)CNC(=O)[C@@H](NC(=O)[C@@H](NC(=O)[C@H](Cc1ccc(O)cc1)NC(=O)[C@H](CC(C)C)NC(=O)[C@H](C)NC(=O)[C@H](CCC(N)=O)NC(=O)CNC(=O)[C@@H]1CCCN1C(=O)CNC(=O)[C@H](Cc1ccccc1)NC(=O)[C@H](Cc1cnc[nH]1)NC(=O)[C@@H](NC(=O)CNC(=O)[C@H](CCCNC(=N)N)NC(=O)[C@H](CCCNC(=N)N)NC(=O)[C@@H](NC(=O)[C@H](CC(N)=O)NC(=O)[C@@H](N)CS)[C@@H](C)O)[C@@H](C)CC)[C@@H](C)O)[C@@H](C)O)C(=O)O	.	.	.	.	.	4%
CCN(CC)S(=O)(=O)c1ccc(/C=C/C(=O)O)cc1	3%	-2%	-3%	1	-3	-10%
COc1cccc(/C=N/Nc2ncnc(Cl)c2N)c1O	-5%	.	-4%[46.1 µM]	-2	-20	.
CC(=O)c1ccc(-c2nc3ccccc3n2C)o1	?	?	-6%	3	0	9%
Cc1ccc(-c2nc(N/N=C/c3cccc([N+](=O)[O-])c3)c3ccccc3n2)cc1	-5%	2%	1%	5	26	-17%
O=C(O)/C=C\C=C/c1ccc2c(c1)OCO2	-2%[7.66 µM]	.	.	.	.	.
CN1CCN(C2=CC3=CC(=C(C#N)C#N)CCC3CC2)CC1 (stereo not given)	-6%	?	8%	184*	-5	-24%
O=C(NC1CC1)C1=NOC(CNc2ncc(C(F)(F)F)cc2Cl)C1 (stereo not given)	1%	-5%	0%	80*	-5	-1%
Cc1cc(C)c2nc(-c3ccccn3)cc(C(=O)NCc3cc(C)n(C)n3)c2c1	-2%	55%	.	87*	-16	-7%
O=C(Nc1ccc(NC(=O)c2ccco2)nc1)c1ccccn1	10µM*	-14%	-2%	7	-8	4%
O=C1C(C2=C(O)c3ccccc3C2=O)=Nc2ccccc21	11µM*	?	-2%	2	1	-21%
COc1ccc(CC(=O)Nc2cccc(SC)c2)cc1OC	5%	1%	5%	101*	-8	2%
Cc1cc(NC(=O)c2ccccc2)ncc1NC(=O)c1ccco1	2.2µM*	-1%	11%	-2	-8	1%
Cc1nc(N2CCOCC2)c2c(C)c(C(=O)Nc3ccccc3Cl)sc2n1	1%	5%	-4%	?	-25	3%
COc1ccc(CNC(=O)CCSc2ccc(F)cc2)cc1OC	-2%	-6%	1%	84*	-12	-2%
COc1cc(-c2ccc(N=Nc3ccc4c(S(=O)(=O)O)cc(S(=O)(=O)O)c(N)c4c3O)c(OC)c2)ccc1N=Nc1ccc2c(S(=O)(=O)O)cc(S(=O)(=O)O)c(N)c2c1O	10µM*!	.	.	.	.	.
Cc1cc(C(=O)Nc2nc3c(s2)CCCC3)cs1	?	19%	.	?	-17	2%
CC(=O)c1cccc(NC(=S)NCCc2ccc(Cl)cc2)c1	3%	0%	4%	85*	5	-6%
CCc1ccc(S(=O)(=O)Nc2ccc(O)c(C(=O)O)c2)cc1	-1%	.	.	.	.	.
CCCCCCC#CC1C=CC(OC(C)=O)C(COC(C)=O)O1 (stereo not given)	.	.	.	.	.	15%[13.1 µM]
CCOC(=O)[C@H]1[C@H]2COc3ccc(C)cc3[C@@H]2N2C(=O)c3cc(F)ccc3NC(=O)[C@@]12C	.	.	16%	91*	18	.
COc1ccc(CC(=O)Nc2ccc(S(=O)(=O)N3CCCCC3)cc2)cc1OC	.	-10%	4%	88*	-12	.
CCOc1ccc(/C=N/Nc2ccccn2)cc1	10µM*	7%	-1%	?	7	-17%
O=C(Nc1ccc2c(c1)Cc1ccccc1-2)c1ccncc1	2%	-2%	5%[46.1 µM]	81*	-12	?
SMILES	Luc counter	MBNL1-CUG inh	TCR activator	TRPV1 ag	TRPV1 potentiator	CBFb RUNX1 block
CCOC(=O)c1ccc(NC(=O)/C=C/c2cccs2)cc1	-6%	16%	5%	84*	2	1%
O=C(CC1CCCC1)N1CCCC(Nc2cccc(F)c2)C1 (stereo not given)	.	6%	10%	84*	-11	.
CCOC(=O)c1sc(NC(=O)c2ccccc2OC)nc1C	10µM*	-3%	1%	2	-3	10%
CSc1ccc(/C=N/NC(=O)c2cc(O)cc(O)c2)cc1	?	32%	2%[46.1 µM]	-2	-22	-2%
Cc1c([N+](=O)[O-])c(C(=O)Nc2ccc3c(c2)OCCO3)nn1C	13µM*	?	1%	5	4	1%
CCN1C=CC(=C2C(=O)c3ccccc3C2=O)C=C1	5µM*	?	2%	.	.	0%
